Test [1] can be described thus: NCI Yeast Anticancer Drug Screen. Data for the rad50 strain (AID 155).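 Also: 0% = growth of vehicle-only cultures of the same strain.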 Conditions: S. cerevisiae rad50 strain growth inhibition, stronger effect = higher value. The procedure, abridged: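 Yeast carrying a defined DNA repair defect were exposed to test compounds, and growth was compared with vehicle-treated controls to give percent inhibition.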
Test [2] can be described thus: NCI Yeast Anticancer Drug Screen. Data for the mec2-1 strain (AID 157). Conditions: S. cerevisiae mec2-1 strain, stronger effect = higher value. Summed up: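 Readout is yeast growth inhibition, normalised to vehicle-treated controls, in the mec2-1 strain exposed to compound.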
Test [3] can be described thus: NCI Yeast Anticancer Drug Screen. Data for the sgs1 mgt1 strain (AID 161).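 Also: 0% = growth of cultures given vehicle only.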 Conditions: S. cerevisiae sgs1 mgt1 strain, stronger effect = higher value. Summed up: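 Compounds are added to genetically altered yeast, and growth is compared with cultures given vehicle alone to give percent inhibition.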
The nature of test [4]: NCI Yeast Anticancer Drug Screen. Data for the cln2 rad14 strain (AID 165).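 Also: 0% = growth equal to vehicle treated cultures.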 Conditions: S. cerevisiae cln2 rad14 strain, stronger effect = higher value. Summed up:
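Relative to vehicle controls, growth inhibition of compound-treated cln2 rad14 yeast was recorded.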

A short description of test [5]: NCI Yeast Anticancer Drug Screen. Data for the bub3 strain (AID 167). Conditions: S. cerevisiae bub3 mutant strain, stronger effect = higher value. Summed up:
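Compounds were applied to a genetically altered yeast strain carrying a cell-cycle control defect. Growth inhibition was scored against vehicle-treated controls.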

Test [6] in a line: NCI Yeast Anticancer Drug Screen. Data for the mlh1 rad18 strain (AID 175). Conditions: S. cerevisiae mlh1 rad18 strain growth inhibition, stronger effect = higher value. Summed up: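 Test agents were incubated with a yeast strain of defined genotype (DNA damage repair defect). Inhibition of growth was derived by comparison with vehicle-exposed cultures.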
The mark [7] stands for this setting: at 5.0 µM (retest, dose inferred, filed as 0.5).
[8] abbreviates: at 50.0 µM (retest, dose inferred, filed as 5.0).

The structures appear in SMILES notation. Where “and” joins values, the source holds several entries; their conditions need not be identical. Equal values may be shown once. About 79,000 compounds went through this panel and 15% of them were active in at least one assay; those are over-represented in the sample as a whole. Where a structure was tested more than once in an assay, its records may differ in their call. Calls of active or inactive are those of the source. Rule as the data show it: active = growth inhibition above about 70%; inactive = the rest.

As for `Cc1ccnc2c1c(=O)c1ccccc1n2C`, the growth inhibition in test [1] (setting [7]) is 0% (inactive); in test [1] (setting [8]), 86% (active); in test [1] (at 50.0 µM), 79.1% (active); in test [2] (setting [7]), 4% (inactive); in test [2] (setting [8]) it was 28% (inactive); in test [2] (at 50.0 µM), 60.2% (inactive). Further, the growth inhibition was -2% (inactive) in test [3] (setting [7]); 35% (inactive) in test [3] (setting [8]); 68.9% (inactive) in test [3] (at 50.0 µM); -6% (inactive) in test [4] (setting [7]); -3% (inactive) in test [4] (setting [8]); 46.2% (inactive) in test [4] (at 50.0 µM). The growth inhibition in test [5] (setting [7]) is -1% (inactive); in test [5] (setting [8]), 12% (inactive); in test [5] (at 50.0 µM) it was 71.6% (active); in test [6] (setting [7]) it was 3% (inactive); in test [6] (setting [8]) it was 55% (inactive); in test [6] (at 50.0 µM) it was 74.3% (active).

In the case of `O=C(CCC(=O)OCCOc1ccccc1)OCCOc1ccccc1`, the growth inhibition is 10% (inactive) in test [1] (setting [7]); -1% (inactive) in test [1] (setting [8]); -3.5% (inactive) in test [1] (at 50.0 µM); -16% (inactive) in test [2] (setting [7]); -13% (inactive) in test [2] (setting [8]); -4.7% (inactive) in test [2] (at 50.0 µM). Also, the growth inhibition in test [3] (setting [7]) was 17% (inactive); in test [3] (setting [8]), 3% (inactive); in test [3] (at 50.0 µM), -6.4% (inactive); in test [4] (setting [7]) it was 7% (inactive); in test [4] (setting [8]), 20% (inactive); in test [4] (at 50.0 µM) it was 21.6% (inactive). The growth inhibition in test [5] (setting [7]) is 1% (inactive); in test [5] (setting [8]) it was 7% (inactive); in test [5] (at 50.0 µM) it was -4% (inactive); in test [6] (setting [7]) it was 6% (inactive); in test [6] (setting [8]) it was 30% (inactive); in test [6] (at 50.0 µM) it was -1.75% (inactive).

For `CCCCCCN(CCCCCC)C(=O)C1=C(C)NC(C)=C(C(=O)N(CCCCCC)CCCCCC)C1`, the growth inhibition in test [1] (setting [7]) is 1% (inactive); in test [1] (setting [8]), 15% (inactive); in test [1] (at 50.0 µM), 56.4% (inactive); in test [2] (setting [7]), -16% (inactive); in test [2] (setting [8]) it was -3% (inactive); in test [2] (at 50.0 µM), 4.4% (inactive). Besides, the growth inhibition in test [3] (setting [7]) is -8% (inactive); in test [3] (setting [8]) it was -1% (inactive); in test [3] (at 50.0 µM) it was 85.2% (active); in test [4] (setting [7]), 33% (inactive); in test [4] (setting [8]) it was 14% (inactive); in test [4] (at 50.0 µM), 0.5% (inactive). Further, the growth inhibition is -5% (inactive) in test [5] (setting [7]); 17% (inactive) in test [5] (setting [8]); 34.9% (inactive) in test [5] (at 50.0 µM); -1% (inactive) in test [6] (setting [7]); -13% (inactive) in test [6] (setting [8]); 59% (inactive) in test [6] (at 50.0 µM).

In the case of `CN=c1sc2nc(C#N)c(C#N)nc2n1C`, the growth inhibition in test [1] (setting [7]) was -15% (inactive); in test [1] (setting [8]), 44% (inactive); in test [1] (at 50.0 µM), 85.3% (active); in test [2] (setting [7]) it was -8% (inactive); in test [2] (setting [8]), 61% (inactive); in test [2] (at 50.0 µM), 40.1% (inactive). Further, the growth inhibition is -23% (inactive) in test [3] (setting [7]); 35% (inactive) in test [3] (setting [8]); 75.3% (active) in test [3] (at 50.0 µM); 2% (inactive) in test [4] (setting [7]); 23% (inactive) in test [4] (setting [8]); 63.1% (inactive) in test [4] (at 50.0 µM). The growth inhibition in test [5] (setting [7]) was -22% (inactive); in test [5] (setting [8]), 69% (inactive); in test [5] (at 50.0 µM) it was 89.8% (active); in test [6] (setting [7]), -8% (inactive); in test [6] (setting [8]), 58% (inactive); in test [6] (at 50.0 µM), 81.5% (active).

As for `COc1ccc(N/N=C(\CCN(C)C)c2ccccc2)cc1`, the growth inhibition in test [1] (setting [7]) was 7% (inactive); in test [1] (setting [8]), 51% (inactive); in test [1] (at 50.0 µM) it was 80.7% (active); in test [2] (setting [7]) it was -2% (inactive); in test [2] (setting [8]) it was 40% (inactive); in test [2] (at 50.0 µM) it was 3.7% (inactive). The growth inhibition in test [3] (setting [7]) was 16% (inactive); in test [3] (setting [8]), 61% (inactive); in test [3] (at 50.0 µM), 56.9% (inactive); in test [4] (setting [7]), 6% (inactive); in test [4] (setting [8]), 32% (inactive); in test [4] (at 50.0 µM) it was 57.9% (inactive). Moreover, the growth inhibition in test [5] (setting [7]) is -6% (inactive); in test [5] (setting [8]), 78% (active); in test [5] (at 50.0 µM), 49.2% (inactive); in test [6] (setting [7]) it was 12% (inactive); in test [6] (setting [8]) it was 78% (active); in test [6] (at 50.0 µM) it was 94.8% (active).

Regarding `CCSC(=NC)Nc1ccc(Oc2ccc(Cl)cc2)cc1`, the growth inhibition in test [1] (setting [7]) is 38% (inactive); in test [1] (setting [8]), 90% (active); in test [1] (at 50.0 µM) it was 81.9% (active); in test [2] (setting [7]), 39% (inactive); in test [2] (setting [8]), 83% (active); in test [2] (at 50.0 µM), 67.8% (inactive). In addition, the growth inhibition in test [3] (setting [7]) was 40% (inactive); in test [3] (setting [8]), 99% (active); in test [3] (at 50.0 µM), 92.4% (active); in test [4] (setting [7]), 33% (inactive); in test [4] (setting [8]) it was 75% (active); in test [4] (at 50.0 µM), 71.1% (active). Moreover, the growth inhibition in test [5] (setting [7]) was 46% (inactive); in test [5] (setting [8]) it was 72% (active); in test [5] (at 50.0 µM), 88.2% (active); in test [6] (setting [7]), 46% (inactive); in test [6] (setting [8]), 97% (active); in test [6] (at 50.0 µM), 81.6% (active).

In the case of `CSc1ccc(N2C(=O)CSC2=S)cc1Cl`, the growth inhibition in test [1] (setting [7]) was 27% (inactive); in test [1] (setting [8]), 74% (active); in test [1] (at 50.0 µM), 97.5% (active); in test [2] (setting [7]), 27% (inactive); in test [2] (setting [8]) it was 40% (inactive); in test [2] (at 50.0 µM), 94.3% (active). Moreover, the growth inhibition is 16% (inactive) in test [3] (setting [7]); 79% (active) in test [3] (setting [8]); 95.2% (active) in test [3] (at 50.0 µM); -1% (inactive) in test [4] (setting [7]); -4% (inactive) in test [4] (setting [8]); 29.1% (inactive) in test [4] (at 50.0 µM). Also, the growth inhibition in test [5] (setting [7]) is 37% (inactive); in test [5] (setting [8]) it was 82% (active); in test [5] (at 50.0 µM), 92.4% (active); in test [6] (setting [7]), 31% (inactive); in test [6] (setting [8]) it was 94% (active); in test [6] (at 50.0 µM), 97% (active).

`Oc1ccccc1C=Nc1ccccc1O`: the growth inhibition was 22% (inactive) in test [1] (setting [7]); 32% (inactive) in test [1] (setting [8]); 59.2% (inactive) and 56.2% (inactive) in test [1] (at 50.0 µM); 8% (inactive) in test [2] (setting [7]); 22% (inactive) in test [2] (setting [8]); 36.7% (inactive) and 41.9% (inactive) in test [2] (at 50.0 µM). For the same compound, the growth inhibition was 7% (inactive) in test [3] (setting [7]); 16% (inactive) in test [3] (setting [8]); 35.5% (inactive) and 42.1% (inactive) in test [3] (at 50.0 µM); -5% (inactive) in test [4] (setting [7]); 5% (inactive) in test [4] (setting [8]); 17.2% (inactive) and 32.1% (inactive) in test [4] (at 50.0 µM). Further, the growth inhibition was 79% (active) in test [5] (setting [7]); 65% (inactive) in test [5] (setting [8]); 54.4% (inactive) and 72.1% (active) in test [5] (at 50.0 µM); 38% (inactive) in test [6] (setting [7]); 47% (inactive) in test [6] (setting [8]); 49.8% (inactive) and 29.6% (inactive) in test [6] (at 50.0 µM).
